The text below walks through data of PubChem BioAssay AID1566 (Sanford-Burnham Center for Chemical Genomics, 2009).

In general, inhibition refers to the relative decrease from the control value, in per cent.

SMILES strings stand for the structures. The campaign covered roughly 290,000 compounds. About 1,800 (0.62%) were called active. The sample holds actives, similar compounds and a random draw of the others, so the mix is not that of the screen. A number with no mark means an inactive call. Rule as the data show it: active = inhibition above about 50%; inactive = the rest.

The assay can be described thus: NOD2 signaling inhibitors, cell-based, luminescence, uHTS, HEK293 (AID 1566). Conditions: HEK293 NOD2/NF-kB luciferase reporter, at 4 µM, stronger effect = higher value. (In general: In a reporter assay the amount or activity of a reporter protein is the signal.)
On to `O=C(CN1CCN(C(c2ccccc2)c2ccccc2)CC1)Nc1ccc(N2CCOCC2)cc1`, for which the inhibition was 6.9%.
Then `CCOC(=O)c1ccc(NC(=O)C2CCCO2)cc1` (stereo not drawn), with -21.8%; and `O=C(Nc1nc(-c2ccc(-c3ccccc3)cc2)cs1)c1cc([N+](=O)[O-])ccc1N1CCOCC1`, with 6%; and `CC1Cc2ccccc2N1c1ncnc2nc[nH]c12` (stereo not drawn), with 1.3%.
Then `CCN(CC)c1ncnc2ccc(Br)cc12`, with 65.5% (active).
Then `Cc1cc(C(=O)COc2ccc3ccc(=O)oc3c2)c(C)n1Cc1cccs1`, with -4.5%; and `COc1ccc(OC)c(S(=O)(=O)Nc2ccc(OCC(=O)O)cc2)c1`, with 3.3%.
For `CCCc1cc(=O)n2nc(N3CCC(C(=O)N4CCN(c5cccc(OC)c5)CC4)CC3)sc2n1`, the inhibition was 40.5%.
Then `O=C1/C(=C/c2cccnc2)CC/C1=C\c1cccnc1`, with 1.3%; and `O=C(O)c1cccc(NC(=S)N/N=C/c2ccccc2OCc2ccc(Br)cc2)c1`, with 0.3%; and `C=C(C)COc1ccc2c(C)c(CC(=O)N3C[C@H]4C[C@@H](C3)c3cccc(=O)n3C4)c(=O)oc2c1C`, with 51.9% (active).
Then `CCN(CC)S(=O)(=O)c1ccc2nnn(O)c2c1`, with -3.6%; and `OCCNc1ncnc2ccc(Br)cc12`, with 23%.
Then `Cc1cc(C(=O)COC(=O)c2cccnc2Cl)c(C)n1CC1CCCO1` (stereo not drawn), with 55.8% (active); and `COc1cccc(CNC(=O)CCNC(=O)C2CCN(S(=O)(=O)c3ccc(F)cc3)CC2)c1`, with 9%.
On to `CCOC(=O)C1CCN(S(=O)(=O)c2cc(C(=O)OC)n(C)c2)CC1`, for which the inhibition is 18.2%.
Then `Cc1ccc(C)c(S(=O)(=O)N2CCCOC2CNC(=O)C(=O)NCc2ccncc2)c1` (stereo not drawn), with 11.8%; and `Cc1cccc(C)c1N=C1C(=O)Nc2ccccc21`, with 57.9% (active); and `COc1ccc(-c2nn(C)c(=O)c3ccccc23)cc1NC(=O)COc1ccccc1`, with 31.2%.
Then `CCOC(=O)N1CCN(C(=O)c2ccc(Cn3c(=S)[nH]c4cc(C(=O)OC)ccc4c3=O)cc2)CC1`, with 24.9%; and `O=C(O)c1ccccc1C(=O)c1ccc(Cl)cc1`, with 1%.
Then `c1cc[n+](CCCC[n+]2ccccc2)cc1`, with 7.6%.
For the molecule `Nc1ccc(-c2nc3ccc(N)cc3[nH]2)cc1`, the inhibition is -7%.
Then `O=C(c1ccc2c(=O)n(-c3ccccc3)c(=O)[nH]c2c1)N1CCN(c2ccc(F)cc2)CC1`, with 14.2%.
Take `O=C(CN1CCc2ccccc2C1)Nc1cc(S(=O)(=O)N2CCOCC2)ccc1N1CCOCC1`: the inhibition is -2.4%.
Then `COc1ccc(CCNc2oc(Cc3ccccc3)nc2C#N)cc1OC`, with 36.6%; and `O=C(Nc1ccccc1)Nc1cccc(C(F)(F)F)c1`, with -38.6%; and `Cc1nc2ccccc2c(=O)n1N`, with -3.2%.
Then `C(=N\N(c1ccccc1)c1ccccc1)/c1ccc(N2CCOCC2)s1`, with 11.6%.
Then `Cc1sc(NC(=O)CCC(=O)O)c(C(N)=O)c1-c1ccccc1`, with -3.9%; and `COc1ccc(S(=O)(=O)N/N=C\c2ccc([N+](=O)[O-])o2)c(OC)c1`, with 52.1% (active); and `O=C(/C=C/c1ccccc1)NC(=S)Nc1ccccc1O`, with 0.9%.
For the molecule `COc1ccc(N2CCN(C(=O)Cn3c(=O)[nH]c4ccsc4c3=O)CC2)cc1`, the inhibition is 0.6%.
Then `Cc1cc(C)n2nc(SCC(=O)c3ccccc3)nc2n1`, with -15.3%; and `Cc1ccc2nc(-c3ccccc3)cn2c1`, with 26.7%.
Then `COc1ccccc1/C=C/C(=O)c1ccccc1`, with -52.6%; and `O=C(NC(O)C(=O)c1ccccc1)c1cccs1` (stereo not drawn), with 10%; and `CCCc1ccc(-c2ccc(/C=C/C(=O)O)cc2)nc1`, with 78.4% (active).
Then `Cc1nn(-c2ccccc2Cl)c(Cl)c1/C=N/Nc1cccc(C(=O)O)c1`, with -183%; and `O=C(Nc1cccc(S(=O)(=O)Nc2ccc(Cl)cc2)c1)c1ccc2c(c1)OCCO2`, with 55.7% (active).
Turning to `CC(=O)c1cn(CC(=O)Nc2ccccc2F)c2ccccc12`, the inhibition was 30.8%.
Then `O=C(c1ccc(Cl)c([N+](=O)[O-])c1)N1CCN(c2ccccn2)CC1`, with 6.3%.
As for `CN(C)CCNC(=O)c1cc2cc(Br)ccc2oc1=O`, the inhibition is -0.6%.
Then `COc1cc(-c2nc(-c3ccccn3)no2)cc(OC)c1OC`, with -18.2%; and `O=Nc1c2cc(-c3ccccc3)[nH]nc-2c2ccccc12`, with -167%; and `O=C(Nc1cccc(-n2cccn2)c1)C1CCCN(Cc2ccc(C#CCCO)cc2)C1` (stereo not drawn), with -17.7%.
Then `Nc1cc(S(=O)(=O)N2CCCCC2)ccc1N1CCOCC1`, with 9.9%; and `COCCn1c(C)cc(C2=NNC(=Nc3ccccc3F)SC2)c1C`, with 61.6% (active).
Then `COc1ccc(CCNC(=O)Nc2cccc([N+](=O)[O-])c2)cc1OC`, with 4.7%; and `COCCn1c(C)cc(C(=O)COC(=O)c2ccc(Br)o2)c1C`, with 4.7%.
As for `COc1ccc(C(=O)NNC(=O)C(=O)Nc2ccc(C)c(Cl)c2)cc1`, the inhibition was 1.2%.
Then `COc1cc(C(=O)N[C@H](C(=O)NC(C)C23CC4CC(CC(C4)C2)C3)C(C)C)cc(OC)c1OC` (stereo partly drawn), with 4%; and `Cc1cccc(C(=O)NC(=S)Nc2ccc(N3CCOCC3)cc2)c1`, with 7.7%; and `O=C(Nc1ccc(O)c(C(=O)O)c1)Oc1ccccc1`, with 8.6%.
Then `OCCNc1nc(C2CC2)nc2c1nnn2Cc1ccccc1Cl`, with 3.7%; and `O=C(OCCCN1CCOCC1)c1ccc(O)c(O)c1`, with 11.1%; and `Cc1c(NC(=O)NCc2ccccc2)c(=O)n(-c2ccccc2)n1C`, with -6.6%.
Then `CCc1n(CC(O)COCC2CC=CCC2)c2ccccc2[n+]1C` (stereo not drawn), with 55.3% (active); and `COc1ccc(C/C(C)=N/NC(=O)c2cccnc2)cc1`, with -5.6%.
With `COc1ccc(NC(=O)c2cc([N+](=O)[O-])ccc2N2CCCCC2)cc1`, the inhibition is -14.3%.
Then `CCOC(=O)c1c(-c2ccc(C)cc2)csc1NC(=O)CCSc1nnc2ccccn12`, with 53.9% (active); and `O=C(CN1CCOCC1)N1CCc2ccccc2C(c2ccccc2)C1` (stereo not drawn), with 17%; and `O=C(c1ccc(Oc2ccc([N+](=O)[O-])cc2Cl)cc1)N1CCCC1`, with 15.1%.
As to `COc1ccc(N(CC(=O)N/N=C/c2ccc(N(C)C)cc2)S(=O)(=O)c2ccccc2)cc1`, the inhibition was -57%.
Then `O=C(Cn1nnc(N2CCCC2)n1)N/N=C/c1ccc(Cl)cc1`, with -2.3%; and `CCOC(=O)C(=CNc1ccc(NC2=NCC(C)(C)S2)cc1)C(=O)OCC`, with 34.9%.
In the case of `Cc1cc(/C=C2\Cc3ccccc3C2=O)c(C)n1-c1ccccc1`, the inhibition is 59.1% (active).
Then `CC(=O)N1CCN(c2ccc(NC(=O)c3ccc(C(C)(C)C)cc3)cc2)CC1`, with 3.5%.
